This note sets out measurements from PubChem BioAssay.

Assay [1] concerns the target Nuclear receptor coactivator 3 (Homo sapiens) (UniProt Q9Y6Q9). The assay can be described thus: NCOA3 GAL4-fusion reporter inhibition – cell-based, luminescence, quadruplicate, confirmation (AID 588792;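 active means mean inhibition over 43.08%, the solvent-only control mean plus 3 SD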;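 further: 0% = DMSO treated cells and 100% = gossypol at 36 µM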). Conditions: HEK293 GAL4-SRC3 luciferase reporter, at 3.6 µM, stronger effect = higher value. In general terms: In a reporter assay the amount or activity of a reporter protein is the signal.

For assay [2], the system named is transactivating tegument protein VP16 (Human herpesvirus 1), Gal4-VP16 luciferase reporter. The assay can be described thus: repression of VP16-driven luciferase reporter – cell-based, luminescence, high throughput, counter-screen for SRC3 inhibitor project (AID 588794; in the data active means inhibition above about 30%). Conditions: mammalian cells, at 3.6 µM, stronger effect = higher value.
The target of assay [3] is Nuclear receptor coactivator 1 (Homo sapiens) (UniProt Q15788). The assay can be described thus: NCOA1 GAL4-fusion reporter inhibition – cell-based, luminescence, quadruplicate, confirmation (AID 588820;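 active means mean inhibition above 46.68%, the untreated control wells mean plus 3 SD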;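 further: 0% = DMSO wells and 100% = gossypol 36 µM treated wells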). The settings on record: HEK293 GAL4-SRC1 luciferase reporter, at 3.6 µM, stronger effect = higher value.
A short description of assay [4]: repression of VP16-driven luciferase reporter – cell-based, luminescence, high throughput, counter-screen for SRC1 inhibitor project (AID 588824; in the data active means inhibition above about 25%). Conditions: cell-based VP16 transactivation luciferase luminescence; at 3.6 µM; stronger effect = higher value.
Assay [5] in a line: StAR promoter reporter inhibitors, counter-screen for LRH-1 inverse agonist project, cell-based, luminescence, high throughput (AID 651611). The settings on record: StAR promoter luciferase reporter counterscreen, at 3.6 µM, stronger effect = higher value. On the technique in general: The purpose of a counterscreen is to sort out artefacts and off-target activity.
Assay [6] has as its target Nuclear receptor subfamily 5 group A member 2 (Homo sapiens) (UniProt O00482). The assay can be described thus: NR5A2 activity suppression in reporter cells – cell-based, luminescence, confirmation (AID 651613; in the data active means inhibition above about 42%;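 further: HEK293T cells co-transfected with LRH-1 and StAR promoter luciferase reporter; 0% = vehicle wells and 100% = parental cells lacking receptor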). The settings on record: cell-based LRH-1 luciferase reporter, inverse agonism; at 3.6 µM; stronger effect = higher value.
In assay [7] the target is Steroidogenic factor 1 (Homo sapiens) (UniProt Q13285). The assay can be described thus: inverse agonism at SF1 nuclear receptor – cell-based, luminescence, high throughput, counter-screen for LRH-1 inverse agonist project (AID 651614; in the data active means inhibition above about 44%;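 further: cells cotransfected with StAR promoter reporter and SF1 expression vector; 0% = vehicle on cells with receptor and 100% = vehicle on cells lacking receptor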). The settings on record: cell-based SF1 luciferase reporter, at 3.6 µM, stronger effect = higher value.
Assay [8] is described as follows: compounds suppressing VP16-driven luciferase signal – cell-based, luminescence, high throughput, counter-screen for LRH-1 inverse agonist project (AID 651615; in the data active means inhibition above about 33%). Conditions: Gal4-VP16 luciferase reporter cells, at 3.6 µM, stronger effect = higher value.
Assay [9] relates to transactivating tegument protein VP16 (Human herpesvirus 1). Description: compounds suppressing VP16-driven luciferase signal – cell-based, luminescence, single concentration, counter-screen for SRC2 inhibitor project (AID 652007; in the data active means inhibition above about 36%). The settings on record: cell-based VP16 transactivation luciferase reporter, at 8.9 µM, stronger effect = higher value.
The target in assay [10] is Nuclear receptor coactivator 2 (Homo sapiens) (UniProt Q15596). Description: inhibition of GAL4-SRC2 driven luciferase expression – cell-based, luminescence, HEK293, triplicate, confirmation (AID 652008;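 active means mean inhibition above 46.5%, the solvent-only control mean plus 3 SD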;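 further: 0% = DMSO-treated cells and 100% = Gossypol at 36 µM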). Conditions: HEK293 GAL4-SRC2 luciferase reporter, at 8.9 µM, stronger effect = higher value.

Values without a mark were called inactive. Activity calls are given as the source filed them. Unless noted, no stated cut-off is given here; in the data, active means inhibition above about 28%; inactive means the rest.

Sequence of Nuclear receptor subfamily 5 group A member 2 (Homo sapiens) (O00482 whole entry, looked up): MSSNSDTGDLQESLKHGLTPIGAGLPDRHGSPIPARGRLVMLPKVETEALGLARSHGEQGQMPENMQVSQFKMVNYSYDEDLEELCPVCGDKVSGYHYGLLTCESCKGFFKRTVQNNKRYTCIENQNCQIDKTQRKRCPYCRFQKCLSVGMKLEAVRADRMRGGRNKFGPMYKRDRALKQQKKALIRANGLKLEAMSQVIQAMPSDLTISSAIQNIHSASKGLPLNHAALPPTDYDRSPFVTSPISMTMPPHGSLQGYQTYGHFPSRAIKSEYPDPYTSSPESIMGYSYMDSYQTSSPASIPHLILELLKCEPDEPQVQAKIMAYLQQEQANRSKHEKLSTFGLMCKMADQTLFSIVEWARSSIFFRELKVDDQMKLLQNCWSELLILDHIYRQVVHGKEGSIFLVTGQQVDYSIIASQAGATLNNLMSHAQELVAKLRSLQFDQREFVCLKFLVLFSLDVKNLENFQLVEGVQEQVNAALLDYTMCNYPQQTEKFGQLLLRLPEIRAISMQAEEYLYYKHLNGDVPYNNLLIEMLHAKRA
Sequence of Steroidogenic factor 1 (Homo sapiens) (Q13285 whole entry, looked up, the tested form may be a part): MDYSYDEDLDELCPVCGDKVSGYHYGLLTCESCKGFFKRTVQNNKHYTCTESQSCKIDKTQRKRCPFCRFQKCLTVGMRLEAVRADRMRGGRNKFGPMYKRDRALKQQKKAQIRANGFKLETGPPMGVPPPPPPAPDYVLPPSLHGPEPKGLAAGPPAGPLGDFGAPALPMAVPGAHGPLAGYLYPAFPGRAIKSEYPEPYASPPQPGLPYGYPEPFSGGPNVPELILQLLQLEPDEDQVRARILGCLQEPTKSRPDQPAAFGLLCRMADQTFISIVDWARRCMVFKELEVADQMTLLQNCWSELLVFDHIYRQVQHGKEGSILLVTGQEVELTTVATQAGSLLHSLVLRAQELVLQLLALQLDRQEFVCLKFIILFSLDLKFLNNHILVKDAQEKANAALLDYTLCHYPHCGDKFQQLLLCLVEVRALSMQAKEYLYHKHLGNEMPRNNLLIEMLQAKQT
Sequence of Nuclear receptor coactivator 3 (Homo sapiens) (Q9Y6Q9 whole entry, looked up, the tested form may be a part): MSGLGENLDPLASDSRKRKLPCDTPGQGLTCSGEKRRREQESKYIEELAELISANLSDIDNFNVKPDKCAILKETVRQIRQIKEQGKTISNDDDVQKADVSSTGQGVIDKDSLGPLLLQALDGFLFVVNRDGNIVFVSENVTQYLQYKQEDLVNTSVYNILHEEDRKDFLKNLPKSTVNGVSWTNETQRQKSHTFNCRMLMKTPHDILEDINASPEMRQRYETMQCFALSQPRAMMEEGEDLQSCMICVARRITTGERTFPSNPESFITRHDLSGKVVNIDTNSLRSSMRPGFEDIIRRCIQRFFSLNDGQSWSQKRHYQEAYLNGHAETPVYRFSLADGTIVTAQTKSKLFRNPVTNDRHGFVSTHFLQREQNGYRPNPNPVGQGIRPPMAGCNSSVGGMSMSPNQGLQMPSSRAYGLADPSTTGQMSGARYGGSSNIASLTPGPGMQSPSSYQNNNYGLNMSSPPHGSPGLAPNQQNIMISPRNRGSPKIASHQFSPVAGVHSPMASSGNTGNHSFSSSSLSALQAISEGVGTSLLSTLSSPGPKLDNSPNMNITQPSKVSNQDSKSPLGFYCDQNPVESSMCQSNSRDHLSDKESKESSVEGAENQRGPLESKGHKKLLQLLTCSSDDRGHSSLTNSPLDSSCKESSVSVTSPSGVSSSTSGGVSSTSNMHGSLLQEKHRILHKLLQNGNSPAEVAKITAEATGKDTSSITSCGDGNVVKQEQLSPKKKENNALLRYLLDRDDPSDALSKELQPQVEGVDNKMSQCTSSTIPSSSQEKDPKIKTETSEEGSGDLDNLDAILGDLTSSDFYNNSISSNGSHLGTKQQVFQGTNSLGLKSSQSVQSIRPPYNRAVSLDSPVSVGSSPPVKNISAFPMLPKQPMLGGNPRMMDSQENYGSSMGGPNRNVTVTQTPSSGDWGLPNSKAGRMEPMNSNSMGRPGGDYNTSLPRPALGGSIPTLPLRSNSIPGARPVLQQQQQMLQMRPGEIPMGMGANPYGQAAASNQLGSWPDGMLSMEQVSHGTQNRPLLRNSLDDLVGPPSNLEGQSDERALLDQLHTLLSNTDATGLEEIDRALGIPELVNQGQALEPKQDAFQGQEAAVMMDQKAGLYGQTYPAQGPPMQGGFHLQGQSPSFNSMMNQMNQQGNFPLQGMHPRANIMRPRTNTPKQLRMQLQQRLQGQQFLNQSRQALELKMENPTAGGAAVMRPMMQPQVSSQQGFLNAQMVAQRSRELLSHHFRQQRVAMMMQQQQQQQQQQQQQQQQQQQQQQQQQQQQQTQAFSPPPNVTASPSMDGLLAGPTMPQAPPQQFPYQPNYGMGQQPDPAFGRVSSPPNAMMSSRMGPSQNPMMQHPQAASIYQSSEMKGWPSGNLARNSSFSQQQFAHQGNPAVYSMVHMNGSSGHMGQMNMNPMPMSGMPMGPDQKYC
Sequence of Nuclear receptor coactivator 1 (Homo sapiens) (Q15788 whole entry, looked up, the tested form may be a part): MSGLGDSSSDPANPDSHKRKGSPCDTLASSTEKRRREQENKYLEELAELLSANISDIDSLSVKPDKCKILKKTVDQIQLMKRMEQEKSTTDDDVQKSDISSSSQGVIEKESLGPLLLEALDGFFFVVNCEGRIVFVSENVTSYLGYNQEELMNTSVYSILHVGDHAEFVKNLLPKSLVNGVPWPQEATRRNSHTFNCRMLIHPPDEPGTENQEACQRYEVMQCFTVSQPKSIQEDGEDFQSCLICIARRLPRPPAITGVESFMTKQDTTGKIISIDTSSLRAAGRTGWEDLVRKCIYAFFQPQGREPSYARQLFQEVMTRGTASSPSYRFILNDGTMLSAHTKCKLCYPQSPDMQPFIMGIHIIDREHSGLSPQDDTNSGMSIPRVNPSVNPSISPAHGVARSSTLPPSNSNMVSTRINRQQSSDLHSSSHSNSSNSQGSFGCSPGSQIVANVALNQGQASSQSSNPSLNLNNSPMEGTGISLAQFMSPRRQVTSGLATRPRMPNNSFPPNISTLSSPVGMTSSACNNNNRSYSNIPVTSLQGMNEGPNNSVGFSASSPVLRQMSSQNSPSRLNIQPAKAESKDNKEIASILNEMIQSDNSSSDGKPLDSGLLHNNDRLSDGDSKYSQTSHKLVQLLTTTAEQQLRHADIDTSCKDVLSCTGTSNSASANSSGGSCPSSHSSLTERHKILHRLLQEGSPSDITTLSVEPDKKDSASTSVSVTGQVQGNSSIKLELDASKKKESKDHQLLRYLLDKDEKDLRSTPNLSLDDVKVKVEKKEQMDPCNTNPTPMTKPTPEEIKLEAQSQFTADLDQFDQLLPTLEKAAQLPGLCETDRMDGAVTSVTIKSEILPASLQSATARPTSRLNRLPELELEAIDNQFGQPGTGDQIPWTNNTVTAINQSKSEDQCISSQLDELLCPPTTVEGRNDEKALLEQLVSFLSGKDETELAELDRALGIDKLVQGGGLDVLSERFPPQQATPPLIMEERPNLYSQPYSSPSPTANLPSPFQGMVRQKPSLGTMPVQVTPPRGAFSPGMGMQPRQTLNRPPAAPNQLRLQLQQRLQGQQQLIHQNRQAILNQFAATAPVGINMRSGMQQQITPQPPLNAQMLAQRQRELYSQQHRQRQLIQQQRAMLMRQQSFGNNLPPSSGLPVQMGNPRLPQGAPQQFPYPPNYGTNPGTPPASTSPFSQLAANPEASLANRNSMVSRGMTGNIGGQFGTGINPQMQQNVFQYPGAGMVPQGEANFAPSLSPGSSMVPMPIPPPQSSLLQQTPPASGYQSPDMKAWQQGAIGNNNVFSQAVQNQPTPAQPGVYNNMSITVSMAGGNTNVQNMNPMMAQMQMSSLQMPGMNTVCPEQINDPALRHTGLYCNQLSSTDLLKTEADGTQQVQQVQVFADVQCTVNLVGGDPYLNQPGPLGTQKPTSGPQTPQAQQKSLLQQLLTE

Usually inhibition stands for the change of the read-out against control, counted positive when it falls. Take `Cc1cc(C2=NNC(=NC3CC3)SC2)c(C)n1-c1ccccc1F`: the inhibition is 84.8% (active) in [1]; 88.3% (active) in assay [2]; 78.7% (active) in assay [3]; 80.7% (active) in assay [4]; 92% (active) in assay [5]; 79.6% (active) in assay [6]. Moreover, the inhibition in assay [7] is 91.1% (active); in assay [8], 79.1% (active); in assay [9], 93.6% (active); in assay [10], 97% (active).

Regarding `Cc1ccc(N(Cc2cc(=O)[nH]c3ccccc23)C(=O)CCl)c(C)c1`, the inhibition in assay [1] was 55.3% (active); in assay [2], 34.3% (active); in assay [3], 34.3%; in assay [4], 24.6%; in [5], 37.3% (active); in assay [6], 72.4% (active). For the same compound, the inhibition was 75.5% (active) in assay [7], 46% (active) in [8], 44.4% (active) in [9] and 60% (active) in assay [10].

For `CC(C)(C)c1ccc(C(=O)O/N=C(\N)c2ccccc2)cc1`, the inhibition was 74.5% (active) in assay [1]; 73.6% (active) in [2]; 61.1% (active) in assay [3]; 58.3% (active) in assay [4]; 61.9% (active) in [5]; 55% (active) in assay [6]. The inhibition in assay [7] was 64.8% (active); in [8] it was 51.1% (active); in assay [9] it was 76.9% (active); in assay [10], 87.7% (active).

As for `COc1ccc(C[C@H](N)C(=O)N[C@H]2[C@@H](O)[C@H](n3cnc4c(N(C)C)ncnc43)O[C@@H]2CO)cc1`, the inhibition in [1] is 97% (active); in [2], 94.2% (active); in [3] it was 89.3% (active); in assay [4] it was 91.8% (active); in assay [5], 97% (active); in [6] it was 111% (active). The inhibition is 99.4% (active) in assay [7], 99.4% (active) in assay [8], 91% (active) in [9] and 92.4% (active) in assay [10].

Regarding `CC1OC2CC(=O)OC2C2=C1C(=O)c1c(O)cccc1C2=O` (stereo not given), the inhibition is 97.6% (active) in assay [1]; 95.2% (active) in assay [2]; 97.5% (active) in assay [3]; 95.2% (active) in assay [4]; 96.8% (active) in [5]; 110% (active) in assay [6]. Further, the inhibition was 98.2% (active) in assay [7], 96.8% (active) in assay [8], 98.9% (active) in [9] and 99.7% (active) in assay [10].
